# Test results taken from US20240035010, “COMPOSITIONS COMPRISING A VARIANT POLYPEPTIDE AND USES THEREOF” (Arbor Biotechnologies, Inc., published 2024).
# T1: variant nuclease E154G/L38G/K221G combination (P14R, D32R, I61R, E311R, E154G, L38G, K221G)
# T1 chain: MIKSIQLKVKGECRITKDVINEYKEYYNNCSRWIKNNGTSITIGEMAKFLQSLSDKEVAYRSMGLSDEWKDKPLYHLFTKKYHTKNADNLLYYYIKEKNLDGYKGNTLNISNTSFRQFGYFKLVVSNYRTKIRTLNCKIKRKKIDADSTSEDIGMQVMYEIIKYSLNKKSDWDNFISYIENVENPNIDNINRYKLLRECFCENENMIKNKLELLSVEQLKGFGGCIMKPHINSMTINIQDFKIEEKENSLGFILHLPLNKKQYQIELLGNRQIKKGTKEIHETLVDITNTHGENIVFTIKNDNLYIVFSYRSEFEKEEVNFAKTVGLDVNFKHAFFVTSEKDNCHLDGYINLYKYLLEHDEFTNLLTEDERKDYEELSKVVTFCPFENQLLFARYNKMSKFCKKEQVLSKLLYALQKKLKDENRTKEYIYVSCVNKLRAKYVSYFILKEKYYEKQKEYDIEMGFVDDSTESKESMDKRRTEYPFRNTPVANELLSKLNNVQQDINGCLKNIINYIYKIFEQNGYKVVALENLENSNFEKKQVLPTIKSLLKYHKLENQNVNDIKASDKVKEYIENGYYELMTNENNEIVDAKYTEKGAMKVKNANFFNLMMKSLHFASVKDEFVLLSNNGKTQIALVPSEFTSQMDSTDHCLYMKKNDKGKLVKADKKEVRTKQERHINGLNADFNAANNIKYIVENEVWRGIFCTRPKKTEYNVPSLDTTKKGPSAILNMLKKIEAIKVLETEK
# How the values were obtained:
# Details in all cases: tags: pcDNA3.1 expression
# [1] = target: T1, variant nuclease E154G/L38G/K221G …; experiment: cell_activity; PAM 5'-ATTG-3'
# [2] = target: T1, variant nuclease E154G/L38G/K221G …; experiment: cell_activity; PAM 5'-TTTG-3'
# Description: (§1) Approximately 16 hours prior to transfection, 25,000 HEK293T cells in DMEM/10% FBS+Pen/Strep (D10 media) were plated into each well of a 96-well plate. On the day of transfection, the cells were 70-90% confluent. For each well to be transfected, a mixture of Lipofectamine 2000™ and Opti-MEM™ was prepared and incubated at room temperature for 5 minutes (Solution 1). After incubation, the Lipofectamine 2000™:Opti-MEM™ mixture was added to a separate mixture containing nuclease plasmid, RNA guide plasmid, and Opti-MEM™ (Solution 2). In the case of negative controls, the RNA guide plasmid was not included in Solution 2. Solutions 1 and 2 were mixed by pipetting up and down, then incubated at room temperature for 25 minutes. Following incubation, the Solution 1 and 2 mixture was added dropwise to each well of a 96-well plate containing the cells. Approximately 72 hours post transfection, cells were trypsinized by adding TrypLE™ to the center of each well and incubating at 37° C. for approximately 5 minutes. D10 media was then added to each well and mixed to resuspend cells. The resuspended cells were centrifuged at 500 g for 10 minutes to obtain a pellet, and the supernatant was discarded. […]
# (§2) The percentage of NGS reads containing indels (% indels) were calculated. […]
# [3] = target: T1, variant nuclease E154G/L38G/K221G …; experiment: cell_activity; PAM 5'-TTTA-3'
# Description: as §1, §2
binder,measurement,setting,value
EMX1 crRNA ; EMX1 target (ssRNA ; dsDNA) RNA: CUUGUUGUAUAUGUCCUUUUAUAGGUAUUAAACAACCCGCCGCUUCCUGAGCCAUC DNA 1: CCGCCGCTTCCTGAGCCATC DNA 2: GATGGCTCAGGAAGCGGCGG,indel editing activity,[1],0.17 fold of WT
AAVS1 crRNA ; AAVS1 target (ssRNA ; dsDNA) RNA: CUUGUUGUAUAUGUCCUUUUAUAGGUAUUAAACAACUGAGAAUGGUGCGUCCUAGG DNA 1: TGAGAATGGTGCGTCCTAGG DNA 2: CCTAGGACGCACCATTCTCA,indel activity,[2],0.19 fold of WT
VEGFA crRNA ; VEGFA target (ssRNA ; dsDNA) RNA: CUUGUUGUAUAUGUCCUUUUAUAGGUAUUAAACAACUCCAGACCACCAAUGGGCAC DNA 1: TCCAGACCACCAATGGGCAC DNA 2: GTGCCCATTGGTGGTCTGGA,indel activity,[3],0.06 fold of WT
